Numbering of substitutions follows the chain as printed.

Test in all cases: protein-binding microarray (PBM); PBM: ~300 nM protein, 6 mM HEPES pH 7.8, 80 mM KCl, 0.5 mM EDTA, 0.5 mM EGTA, 6% glycerol, 35 ng/ul poly-dIdC, 1% milk, 1 h, room temperature; Ap Aiptasia and Nv Nematostella (sea anemones) / Co Capsaspora / Aq Amphimedon (sponge) / Dm Drosophila / Hu human; RHD is the Rel homology domain; high values mean tight binding
What all share (settings): dsDNA, one strand shown

The target in one experiment is T1, GST-Ap-NF-kB RHD (Exaiptasia pallida (Aiptasia), UniProt A0A913YAJ5 2-422).
T1 sequence: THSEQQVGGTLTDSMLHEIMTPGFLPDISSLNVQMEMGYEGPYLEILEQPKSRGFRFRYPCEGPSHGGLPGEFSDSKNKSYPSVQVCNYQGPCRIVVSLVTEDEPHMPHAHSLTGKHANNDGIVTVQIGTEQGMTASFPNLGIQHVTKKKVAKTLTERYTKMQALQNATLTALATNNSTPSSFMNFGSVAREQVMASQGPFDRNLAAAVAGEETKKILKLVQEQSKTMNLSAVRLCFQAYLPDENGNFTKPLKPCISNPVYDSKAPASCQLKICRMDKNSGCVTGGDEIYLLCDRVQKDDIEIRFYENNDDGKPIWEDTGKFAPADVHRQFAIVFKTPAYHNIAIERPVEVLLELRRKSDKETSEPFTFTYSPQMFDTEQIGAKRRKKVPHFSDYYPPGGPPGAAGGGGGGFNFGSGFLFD

For experiment [1], the target named is T2, GST-Nv-NF-kB (Cys allele) (Nematostella vectensis, UniProt E5G601 2-411).
T2 sequence: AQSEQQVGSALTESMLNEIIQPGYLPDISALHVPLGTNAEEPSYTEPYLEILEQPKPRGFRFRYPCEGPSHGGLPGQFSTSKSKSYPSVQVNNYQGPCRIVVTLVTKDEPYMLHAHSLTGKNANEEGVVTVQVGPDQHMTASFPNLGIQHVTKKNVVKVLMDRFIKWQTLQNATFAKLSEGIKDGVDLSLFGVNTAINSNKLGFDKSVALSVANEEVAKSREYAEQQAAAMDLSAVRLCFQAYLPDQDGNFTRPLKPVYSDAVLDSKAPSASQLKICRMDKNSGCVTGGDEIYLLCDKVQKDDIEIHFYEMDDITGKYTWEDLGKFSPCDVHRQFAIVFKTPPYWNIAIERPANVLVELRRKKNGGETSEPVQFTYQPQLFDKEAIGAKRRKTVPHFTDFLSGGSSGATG

Experiment [2] deals with T3, GST-Nv-NF-kB (Ser allele) (Nematostella vectensis, UniProt A7UNT2 2-411).
T3 sequence: T2 sequence with Q21R, C66S, S207N, E215Q, V217A, E225K, A268E, D399E

The target in another experiment is T4, GST-Co-NF-kB (Capsaspora owczarzaki, UniProt F1ARL5 200-546).
T4 sequence: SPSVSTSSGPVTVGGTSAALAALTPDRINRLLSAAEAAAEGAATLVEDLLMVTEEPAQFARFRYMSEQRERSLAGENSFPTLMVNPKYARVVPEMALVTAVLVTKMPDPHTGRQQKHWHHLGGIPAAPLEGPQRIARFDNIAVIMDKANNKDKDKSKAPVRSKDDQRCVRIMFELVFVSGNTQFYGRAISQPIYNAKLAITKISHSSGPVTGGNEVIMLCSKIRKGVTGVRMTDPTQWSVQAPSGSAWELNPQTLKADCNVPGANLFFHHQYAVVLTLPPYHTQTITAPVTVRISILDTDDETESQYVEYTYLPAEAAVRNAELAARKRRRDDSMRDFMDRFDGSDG

The next experiment deals with T5, GST-Dm-Relish (Drosophila melanogaster, UniProt Q94527 99-473).
T5 sequence: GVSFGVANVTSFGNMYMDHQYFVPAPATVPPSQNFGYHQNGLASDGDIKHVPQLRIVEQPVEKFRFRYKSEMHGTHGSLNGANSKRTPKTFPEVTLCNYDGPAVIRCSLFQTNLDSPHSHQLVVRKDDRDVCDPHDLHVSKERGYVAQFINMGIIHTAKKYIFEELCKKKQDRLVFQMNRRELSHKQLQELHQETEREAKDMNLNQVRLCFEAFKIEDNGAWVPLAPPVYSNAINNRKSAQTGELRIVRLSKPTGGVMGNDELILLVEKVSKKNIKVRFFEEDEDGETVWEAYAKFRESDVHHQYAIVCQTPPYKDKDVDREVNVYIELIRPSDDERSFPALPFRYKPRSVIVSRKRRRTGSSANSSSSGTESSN

A further experiment has as its target T6, GST-Aq-NF-kB (Amphimedon queenslandica, UniProt A9Y5G7 2-389).
T6 sequence: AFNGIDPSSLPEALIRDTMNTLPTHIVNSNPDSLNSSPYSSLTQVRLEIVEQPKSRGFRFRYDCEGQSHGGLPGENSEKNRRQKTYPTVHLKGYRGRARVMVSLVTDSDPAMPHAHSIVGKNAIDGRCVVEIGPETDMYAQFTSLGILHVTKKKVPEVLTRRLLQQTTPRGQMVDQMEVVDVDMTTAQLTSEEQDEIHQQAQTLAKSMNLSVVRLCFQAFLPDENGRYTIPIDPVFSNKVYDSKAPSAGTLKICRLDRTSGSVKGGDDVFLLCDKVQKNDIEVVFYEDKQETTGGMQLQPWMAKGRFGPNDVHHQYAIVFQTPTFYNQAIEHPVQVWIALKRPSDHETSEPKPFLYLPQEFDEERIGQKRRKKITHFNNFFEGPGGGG

For a further experiment, the target named is GST-Hu-p50 (Homo sapiens, UniProt P19838 7-356).
Chain of GST-Hu-p50 (P19838 7-356): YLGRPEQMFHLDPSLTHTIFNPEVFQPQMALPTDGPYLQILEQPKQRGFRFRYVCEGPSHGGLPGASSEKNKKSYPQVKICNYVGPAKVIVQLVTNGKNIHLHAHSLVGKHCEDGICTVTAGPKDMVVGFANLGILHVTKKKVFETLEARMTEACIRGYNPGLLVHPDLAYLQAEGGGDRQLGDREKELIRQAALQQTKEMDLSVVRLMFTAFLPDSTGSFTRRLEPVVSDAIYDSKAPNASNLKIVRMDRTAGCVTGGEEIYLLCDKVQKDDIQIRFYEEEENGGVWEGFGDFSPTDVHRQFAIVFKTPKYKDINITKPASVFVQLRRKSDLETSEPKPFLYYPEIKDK

“CCGATTAACATCACCAACCCCCCTGATGTTAATCGGGTCTTGATTCGCTTGACGCTGCTG”: the binding signal in the experiment with GST-Ap-NF-kB RHD was 5.65 z-score; in experiment [1] it was 3.47 z-score; in experiment [2] it was 4.4 z-score; with GST-Co-NF-kB, 3.02 z-score; with GST-Dm-Relish, 5.37 z-score; with GST-Aq-NF-kB, 3.88 z-score. Further, in the experiment with GST-Hu-p50, the binding signal turned out to be 4.51 z-score.

“CCGATTAACATCAGATTTTCCCATGATGTTAATCGGGTCTTGATTCGCTTGACGCTGCTG”: the binding signal with GST-Ap-NF-kB RHD was 3.85 z-score; in experiment [1], 5.14 z-score; in experiment [2], 6.26 z-score; in the experiment with GST-Co-NF-kB, 5 z-score; with GST-Dm-Relish, 1.26 z-score; with GST-Aq-NF-kB, 4.25 z-score. Besides, in the experiment with GST-Hu-p50, the binding signal was 3.82 z-score.

For the sequence “CCGATTAACATCAAAACCCCCCCTGATGTTAATCGGGTCTTGATTCGCTTGACGCTGCTG”, the binding signal with GST-Ap-NF-kB RHD was 8.72 z-score; in experiment [1], 6.19 z-score; in experiment [2], 6.72 z-score; with GST-Co-NF-kB, 6.13 z-score; with GST-Dm-Relish, 9.97 z-score; in the experiment with GST-Aq-NF-kB, 7.1 z-score. This sequence also gave a binding signal with GST-Hu-p50 of 6.53 z-score.

With “CCGATTAACATCACAAAACCCCCTGATGTTAATCGGGTCTTGATTCGCTTGACGCTGCTG”, the binding signal was 9.76 z-score in the experiment with GST-Ap-NF-kB RHD; 9.02 z-score in experiment [1]; 10.5 z-score in experiment [2]; 3.3 z-score with GST-Co-NF-kB; 10.4 z-score with GST-Dm-Relish; 7.82 z-score with GST-Aq-NF-kB. In the experiment with GST-Hu-p50, the binding signal was 8.21 z-score.

As for “CCGATTAACATCAGGGGATTTCATGATGTTAATCGGGTCTTGATTCGCTTGACGCTGCTG”, the binding signal in the experiment with GST-Ap-NF-kB RHD came to 9.36 z-score; in experiment [1] it was 9.75 z-score; in experiment [2], 10.8 z-score; with GST-Co-NF-kB, 3.46 z-score; in the experiment with GST-Dm-Relish it was 8.36 z-score; with GST-Aq-NF-kB, 6.85 z-score. In the experiment with GST-Hu-p50, this sequence had a binding signal of 7.42 z-score.

Regarding “CCGATTAACATCAAACTTCCCCGTGATGTTAATCGGGTCTTGATTCGCTTGACGCTGCTG”, the binding signal with GST-Ap-NF-kB RHD came out at 6.81 z-score; in experiment [1] it was 8.41 z-score; in experiment [2], 8.97 z-score; with GST-Co-NF-kB it was 8.65 z-score; in the experiment with GST-Dm-Relish it was 7.92 z-score; with GST-Aq-NF-kB it was 7.04 z-score. In the experiment with GST-Hu-p50, this sequence had a binding signal of 6.45 z-score.

Regarding “CCGATTAACATCAAGGGGGATCCTGATGTTAATCGGGTCTTGATTCGCTTGACGCTGCTG”, the binding signal was 8.33 z-score with GST-Ap-NF-kB RHD; 6.38 z-score in experiment [1]; 7.04 z-score in experiment [2]; 3.07 z-score with GST-Co-NF-kB; 8.84 z-score with GST-Dm-Relish; 6.34 z-score with GST-Aq-NF-kB. The sequence further had a binding signal in the experiment with GST-Hu-p50 of 6.91 z-score.

For the sequence “CCGATTAACATCAGGGCCTCCCCTGATGTTAATCGGGTCTTGATTCGCTTGACGCTGCTG”, the binding signal came out at 6.07 z-score with GST-Ap-NF-kB RHD; 4.43 z-score in experiment [1]; 3.22 z-score in experiment [2]; 2.08 z-score with GST-Co-NF-kB; 7.13 z-score with GST-Dm-Relish; 6.75 z-score in the experiment with GST-Aq-NF-kB. This sequence also had a binding signal in the experiment with GST-Hu-p50 of 3.91 z-score.

With “CCGATTAACATCAGGCATTCCCCTGATGTTAATCGGGTCTTGATTCGCTTGACGCTGCTG”, the binding signal with GST-Ap-NF-kB RHD was 6.9 z-score; in experiment [1] it was 8.51 z-score; in experiment [2], 7.12 z-score; with GST-Co-NF-kB, 3.19 z-score; with GST-Dm-Relish, 7.67 z-score; in the experiment with GST-Aq-NF-kB, 7.93 z-score. Moreover, the binding signal with GST-Hu-p50 came out at 5.74 z-score.

With “CCGATTAACATCATTTTGGGGACTGATGTTAATCGGGTCTTGATTCGCTTGACGCTGCTG”, the binding signal in the experiment with GST-Ap-NF-kB RHD is 2.93 z-score; in experiment [1], 3.66 z-score; in experiment [2], 3.16 z-score; with GST-Co-NF-kB, 1.94 z-score; with GST-Dm-Relish, 1.4 z-score; with GST-Aq-NF-kB it was 4.11 z-score. Besides, the binding signal with GST-Hu-p50 is 3.28 z-score.

Regarding “CCGATTAACATCAATCTCCCCCATGATGTTAATCGGGTCTTGATTCGCTTGACGCTGCTG”, the binding signal is 6.53 z-score in the experiment with GST-Ap-NF-kB RHD; 4.32 z-score in experiment [1]; 6.24 z-score in experiment [2]; 8.65 z-score in the experiment with GST-Co-NF-kB; 2.05 z-score in the experiment with GST-Dm-Relish; 3.51 z-score with GST-Aq-NF-kB. In the experiment with GST-Hu-p50, this sequence yielded a binding signal of 5.94 z-score.

For “CCGATTAACATCAGGGGATCCCCTGATGTTAATCGGGTCTTGATTCGCTTGACGCTGCTG”, the binding signal with GST-Ap-NF-kB RHD worked out at 14.6 z-score; in experiment [1] it was 11.6 z-score; in experiment [2], 12.1 z-score; in the experiment with GST-Co-NF-kB, 7.53 z-score; with GST-Dm-Relish, 10.8 z-score; with GST-Aq-NF-kB it was 11.3 z-score. In the experiment with GST-Hu-p50, this sequence returned a binding signal of 7.87 z-score.
